# Test results taken from PubChem BioAssay (NCATS).
# A number with no mark means an inactive call. Records with an inconclusive call do not appear. Entries that show only a call come without a potency. Active and inactive are the calls of the source. The call rests on the fitted dose curve; in most records, active means well fitted curve in the direction sought with a large enough effect; inconclusive means small, poorly fitted or top-dose-only effect, or another doubt; inactive means no such curve, though single readings can be large; an effect the other way counts as inactive or inconclusive. Where a SMILES comes first, the peptide text is derived from it. The star is where a group is joined. Cbz = O=C(OCc1ccccc1)*; CH2F = FC*
# Assays:
# [1] = Primary fluorescence-based thiol-reactive (MSTI) qHTS assay for identification of artifact compounds. (AID 1845221); conditions: MSTI thiol-reactivity probe, 1 h; series mostly up to 53.8 µM; further: nearly all actives have a fitted effect of over 65% in size; further: potency means the concentration at half of the fitted maximal effect;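 on activity change, negative = thiol reactive: thiol-reactive compounds lower the probe fluorescence signal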
# In short: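 First, 4 uM MSTI in 2% DMSO/PBS pH 7.4 was dispensed; next, compounds were added; then plates sat 1 h at room temperature without light. Finally, emission at 598 nm was recorded.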
# [2] = test system: Nanoluciferase (engineered Oplophorus gracilirostris luciferase); assay: Primary Nanoluciferase (NLuc) qHTS assay for identification of artifact compounds. (AID 1845222); conditions: NLuc-conditioned medium, Nano-Glo luminescence, 5 min; series mostly up to 54.1 µM;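 further: NLuc secreted into diluted conditioned medium of S16 cells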
# In short: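 Concentration-response data were obtained by luminescence after 5 min with Nano-Glo substrate at 1:100. The enzyme was diluted S16 NLuc-expressing cell medium, preincubated with compound for 15 min at RT. Curves were fitted with a 4-parameter Hill model.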
# [3] = Primary redox qHTS assay for identification of artifact compounds. (AID 1845223); conditions: Amplex Red/HRP redox cycling with DTT, fluorescence; series mostly up to 53.8 µM
# In short: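 Redox-cycling detection via DTT (250 uM final) oxidation coupled to Amplex Red (25 uM)/HRP (250 mU/mL) in HBSS. 15 min preincubation plus 30 min after DTT, room temperature. Ex/Em 525/598 nm; 4-parameter Hill fit against DMSO and 10 uM DA3003.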
Compound,Potency [1],Potency [2],Potency [3],"activity change, negative = thiol reactive [1]","activity, negative = inhibition [2]",redox activity (% of DA3003) [3]
N[C@@H](CCNCc1ccc(Cl)cc1)C(=O)N1CCCCC1,inactive,inactive,inactive,,,
COC(=O)CC[C@H](NC(=O)[C@H](CC(C)C)NC(=O)OCc1ccccc1)C(=O)N[C@@H](Cc1cnc[nH]1)C(=O)N[C@@H](CC(=O)OC)C(=O)CF (Cbz-LE(OMe)HD(OMe)-CH2F),,,,12.6% [at 11.5 µM],2.59% [at 11.6 µM],-3.22% [at 11.5 µM]
COc1c2cc(c(O[C@@H]3O[C@H](CO)[C@@H](O)[C@H](O)[C@H]3O)c1OC)CCCCC(O)CCc1ccc(O)c-2c1 (stereo not given in full),6.53 µM (active),inactive,inactive,,,
Cc1ccc(-c2c(-c3nn(C)c4ncnc(N5CCC(N6CCCCC6)C5)c34)cnn2C)cc1 (stereo not given),inactive,inactive,inactive,,,
CC(C)(O)C(O)C(=O)OCc1ccc(O[C@@H]2O[C@H](CO)[C@@H](O)[C@H](O)[C@H]2O)cc1 (stereo not given in full),inactive,inactive,inactive,,,
N#Cc1cccc(-c2c[nH]c3ncnc(N4CCOCC4)c23)c1,inactive,inactive,inactive,,,
C/C1=C\CC(C)(C)/C=C/C/C(C(=O)O)=C/CC1,inactive,inactive,inactive,,,
CSCC1OC(n2cnc3c(=O)[nH]cnc32)C(O)C1O (stereo not given),inactive,inactive,inactive,,,
C[C@H]1[C@H](C)CC[C@]2(C(=O)O)CC[C@]3(C(=O)O)C(=CCC4[C@@]5(C)CC[C@H](O[C@@H]6O[C@@H](C)[C@H](O)[C@@H](O)[C@H]6O)C(C)(C)C5CC[C@]43C)[C@H]12 (stereo not given in full),inactive,inactive,inactive,,,
CC1(C)CC[C@]2(C(=O)O)CC[C@]3(C)C(=CCC4[C@@]5(C)C[C@@H](O)[C@H](O)[C@@](C)(CO)C5[C@H](O)C[C@]43C)[C@@H]2C1 (stereo not given in full),inactive,inactive,inactive,,,
C/C=C(\C)C(=O)O[C@H]1C=CC(=O)O[C@H]1/C=C/[C@H](O)[C@@H](C)O,inactive,inactive,inactive,,,
C/C=C/C(=O)OC1/C=C/C(O)C(OC(C)=O)CCC(=O)OC1C (stereo not given),inactive,inactive,inactive,,,
CCC1(O)CC2c3cc(OC)c(OC)cc3CCN2CC1CC(C)C (stereo not given),inactive,inactive,inactive,,,
Cc1cc(CNC(=O)c2cc(C(=O)NCc3ccc(F)c(C)c3)ncn2)ccc1F,inactive,inactive,inactive,,,
COc1cc(O)cc2c1C(=O)OC(C)CCCCCCC2 (stereo not given),11.9 µM (active),inactive,inactive,,,
C=C(C(=O)O)C1CC(O)C2(C)CCCC(C)(O)C2C1 (stereo not given),11.9 µM (active),inactive,inactive,,,
C=C1C(=O)O[C@@H]2C[C@]3(C)[C@@H](CCC(C)=O)[C@@H]3C[C@H]12,inactive,inactive,inactive,,,
CC(NC(=O)[C@H](Cc1ccccc1)NC(=O)OCc1ccccc1)C(=O)CF (stereo not given in full),inactive,inactive,inactive,,,
C/C(=C\CCC(C)C1CC(O)C2(C)C3CCC4C(C)(C)C(OC5OCC(O)C(O)C5O)CCC45CC35CC(O)C12C)C(=O)O (stereo not given),inactive,inactive,inactive,,,
CC1(O)CCC2C(C3C1CCC3(C)O)C2(C)C (stereo not given),inactive,inactive,inactive,,,
Cc1ccccc1N1CCN(S(=O)(=O)C[C@]23CC[C@H](C[C@@H]2NC(=O)[C@@H](N)CCS(C)(=O)=O)C3(C)C)CC1,inactive,inactive,inactive,,,
CC1(C)C(=O)N2c3ccccc3C(O)(CC(C(=O)O)n3cnc4ccccc4c3=O)C2N1O (stereo not given),inactive,inactive,inactive,,,
CCC(C)C(=O)O[C@H]1[C@@H](O[C@H]2O[C@H](CO)[C@@H](O)[C@H](O)[C@H]2O)O[C@H](CO)[C@@H](O)[C@@H]1O (stereo not given in full),inactive,inactive,inactive,,,
Cn1cc(CCn2cnc(-c3cnn(C)c3)c2-c2ccc(C#N)cc2)cn1,inactive,inactive,inactive,,,
CC(=O)OC(C)C(C)(O)C(=O)O[C@@H]1CC[C@]2(C)CC(=O)C(=C(C)C)C[C@H]2[C@]1(C)OC(C)=O (stereo not given in full),inactive,inactive,inactive,,,

Compound,Potency [1],Potency [2],Potency [3],"activity change, negative = thiol reactive [1]","activity, negative = inhibition [2]",redox activity (% of DA3003) [3]
C=C(C(=O)O)[C@@H]1CC[C@H](C)[C@@H]2CC(=O)C(C)=C2C1,21.2 µM (active),inactive,inactive,,,
C[C@]12CCC[C@](C)(C(=O)O)C1CCC13CC(CO)C(CCC12)C3 (stereo not given in full),inactive,inactive,inactive,,,
C/C=C(\C)C(=O)OC1CC2C(CC=C3CC(OC4CC(OC)C(OC5CC(OC)C(OC6CC(OC)C(OC7CC(OC)C(OC8CC(OC)C(OC9OC(CO)C(O)C(O)C9O)C(C)O8)C(C)O7)C(C)O6)C(C)O5)C(C)O4)CCC32C)C2(O)CCC(C(C)=O)C12C (stereo not given),,,,7.96% [at 11.5 µM],4.2% [at 11.6 µM],12.2% [at 11.5 µM]
C/C=C(/C)C(=O)O[C@H]1C[C@]2(C)O[C@@H]2[C@@H](OC(C)=O)[C@@]2(C)CC[C@@](O)(C(C)C)[C@H]12,inactive,inactive,inactive,,,
C=CC(C)(O)C1CC2C3(C)CCCC(C)(C)C3C(O)C(O)C2(C)O1 (stereo not given),inactive,inactive,inactive,,,
COC(=O)c1c(CC=C(C)C)c(OC2OC(CO)C(O)C(O)C2O)c2ccccc2c1OC1OC(CO)C(O)C(O)C1O (stereo not given),inactive,inactive,inactive,,,
C/C=C(/C)C(=O)O[C@@H]1C[C@@H](OC(=O)/C(C)=C\C)[C@@]2(C)C3C(=O)C=C(C)C2C3C1(C)C,inactive,inactive,inactive,,,
Cc1cc(Cn2cnc3c2CC(C(=O)O)N(C(=O)C(c2ccccc2)c2ccccc2)C3)ccc1N(C)C (stereo not given),inactive,inactive,inactive,,,
C=C1CC[C@H]2[C@@](C)(CCC(OC3OC(CO)C(O)C(O)C3O)[C@@]2(C)CO)C1C(=O)CC1=CCOC1=O (stereo not given in full),3.27 µM (active),inactive,inactive,,,
CC1(C)CC[C@]2(C(=O)O[C@@H]3O[C@H](CO)[C@@H](O)[C@H](O)[C@H]3O)CC[C@]3(C)C(=CCC4[C@@]5(C)CC[C@H](O[C@@H]6O[C@H](C(=O)O)[C@@H](O[C@@H]7O[C@H](CO)[C@@H](O)[C@H](O)[C@H]7O)[C@H](O)[C@H]6O)C(C)(C)C5CC[C@]43C)C2C1 (stereo not given in full),,,,348% [at 11.5 µM],4.13% [at 11.6 µM],3.95% [at 11.5 µM]
CC(CC12CCCN1C(=O)C1CCCN1C2=O)OC(N)=O (stereo not given),inactive,inactive,inactive,,,
COc1ccc(C2COc3cc(O)ccc3C2)c(O)c1OC (stereo not given),inactive,inactive,inactive,,,
COc1cc(-c2ccc(O)cc2)c(OC)c(O)c1C1=CC(=O)OC1CC(=O)O (stereo not given),inactive,inactive,inactive,,,
CC1OC(O[C@@H]2[C@@H](O)[C@H](OC(=O)[C@]34CCC(C)(C)C[C@H]3C3=CCC5[C@@]6(C)CC[C@H](O[C@@H]7O[C@H](C(=O)O)[C@@H](O)[C@H](O[C@@H]8OC[C@@H](O)[C@H](O)[C@H]8O)[C@H]7O[C@@H]7O[C@H](CO)[C@H](O)[C@H](O)[C@H]7O)[C@@](C)(C=O)C6CC[C@@]5(C)[C@]3(C)C[C@H]4O)O[C@H](C)[C@@H]2OC2OC(C)C(OC3OCC(O)C(O)C3O)C(O)C2O)C(O)C(O)C1O (stereo not given in full),,,,288% [at 11.5 µM],2.13% [at 11.6 µM],19.3% [at 11.5 µM]
NCCCCN(Cc1nc2ccccc2[nH]1)[C@H]1CCCc2cccnc21,inactive,inactive,inactive,,,
CC(C)C1(O)C=C2C(=O)CC3C(C)(C(=O)O)CCCC3(C)C2CC1 (stereo not given),inactive,inactive,inactive,,,
CCCCCOC(=O)Nc1nc(=O)n(C2O[C@H](C)[C@@H](O)[C@H]2O)cc1F (stereo not given in full),inactive,inactive,inactive,,,
NC1=NC2(c3cc(NC(=O)c4ccc(F)cn4)ccc3F)COCC2CS1 (stereo not given),inactive,inactive,inactive,,,
CC1(C)CC2C(O)C3=C(CC(C)(O)C2C1)C(=O)OC3 (stereo not given),inactive,inactive,inactive,,,
CC(=O)OCC1OC(O[C@H]2CC[C@@]3(C)C(CC[C@]4(C)C3CC=C3[C@@H]5CC(C)(C)CC[C@]5(C(=O)O)CC[C@]34C)[C@]2(C)CO)C(O)C(O)C1OC1OC(C)C(O)C(OC2OCC(O)C(O)C2O)C1O (stereo not given in full),,,,307% [at 11.5 µM],3.41% [at 11.6 µM],-4.45% [at 11.5 µM]
C=C(C)[C@@H]1CC[C@]2(C(=O)O)CC[C@]3(C)C(CCC4[C@]5(C)C(CC[C@]43C)C(C)(C)[C@@H](O)[C@@H]5C(=O)O)C12 (stereo not given in full),inactive,inactive,inactive,,,
CC(=O)O[C@@H]1[C@@H](O)[C@H](C)O[C@@H](O[C@H]2[C@@H]3C=CO[C@@H](O[C@@H]4O[C@H](CO)[C@@H](O)[C@H](O)[C@H]4OC(C)=O)[C@@H]3[C@@]3(CO)O[C@@H]23)[C@@H]1OC(=O)/C=C/c1ccc(O)cc1,6.3 µM (active),inactive,inactive,,,
C=C1C(O)CC2C(C(=O)O)=COC(OC3OC(CO)C(O)C(O)C3OC(=O)/C=C\c3ccc(O)cc3)C12 (stereo not given),4.62 µM (active),inactive,inactive,,,
Cc1ccc(Cl)cc1N(CC(=O)Nc1c(F)cccc1F)S(C)(=O)=O,inactive,inactive,inactive,,,
CC1(C)CC[C@]2(C(=O)O[C@@H]3O[C@H](CO)[C@@H](O)[C@H](O)[C@H]3O)CC[C@]3(C)C(=CCC4[C@@]5(C)CC[C@H](O[C@@H]6O[C@H](C(=O)O)[C@@H](O[C@@H]7O[C@H](CO)[C@@H](O)[C@H](O)[C@H]7O)[C@H](O)[C@H]6O[C@@H]6O[C@H](CO)[C@@H](O)[C@H](O)[C@H]6O)C(C)(C)C5CC[C@]43C)C2C1 (stereo not given in full),,,,240% [at 11.5 µM],0% [at 11.6 µM],12.6% [at 11.5 µM]
